# Compound activity: PubChem BioAssay, National Center for Advancing Translational Sciences (NCATS)
# Sampled rows, rich in hits. Any-hit rate of the full collection: about 9%.
# HPGD block: blocks human HPGD enzyme activity. purified HPGD, NADH fluorescence kinetic, PGE2 substrate. P15428. actives 4.3% (n = 150,000). Potency, µM, for inactives: top-dose activity change, negative = inhibition, most hits filed as inhibitors. AID 894; note: potency is the fitted concentration of half-maximal effect
#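 20 nM HPGD preincubated 15 min at room temperature with compound in 50 mM Tris-HCl pH 8, 0.01% Tween 20. Started with 1 mM NAD+ and 30 uM prostaglandin E2; NADH fluorescence (360/450 nm) read 5 times over 30-s intervals, last minus first.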
# IMPase inh: membrane-permeable compound that blocks inositol monophosphatase | P97697 | CHO-M1 cells, IP1 accumulation, HTRF TR-FRET ratio | inhibition (IP1 accumulation), % at 46.1 µM | 120,000 tested, under 10 active | AID 901; active = well fitted curve in the direction sought with a large enough effect in the signal ratio, not every such curve was filed as active; inconclusive = small, poorly fitted or top-dose-only effect, or a change in a side signal; inactive = no such curve, though single readings can be large or run the other way; the % refers to the signal ratio;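 note: cells stimulated with carbachol in lithium chloride buffer; plate controls were DMSO basal wells for no effect and reference inhibitor wells for full effect; higher means more IMPase inhibition seen as more IP1 and lower FRET ratio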
#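 CHO-M1, 2000 cells/well, cultured 16–30 h; cpd up to 46 uM; carbachol (50 uM solution, stimulation buffer w/ 50 mM LiCl, pH 7.4), 30 min 37C; IP-One TR-FRET, 10 min RT; Ex 320/Em 665, 620; Hill-fit AC50.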
# ALDH1A1 inh: ALDH1A1 (human) enzyme inhibition | AID 1030 | Potency, µM (top dose mostly 75.3 µM), for inactives: top-dose activity, negative = inhibition, usual class: inhibitors | Purified ALDH1A1, NADH fluorescence, propionaldehyde substrate | P00352 | actives 7.3% (n = 220,000);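 note: potency is the fitted concentration of half-maximal effect; plate controls were no enzyme wells and a reference inhibitor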
# Target sequence (P00352 whole entry, looked up): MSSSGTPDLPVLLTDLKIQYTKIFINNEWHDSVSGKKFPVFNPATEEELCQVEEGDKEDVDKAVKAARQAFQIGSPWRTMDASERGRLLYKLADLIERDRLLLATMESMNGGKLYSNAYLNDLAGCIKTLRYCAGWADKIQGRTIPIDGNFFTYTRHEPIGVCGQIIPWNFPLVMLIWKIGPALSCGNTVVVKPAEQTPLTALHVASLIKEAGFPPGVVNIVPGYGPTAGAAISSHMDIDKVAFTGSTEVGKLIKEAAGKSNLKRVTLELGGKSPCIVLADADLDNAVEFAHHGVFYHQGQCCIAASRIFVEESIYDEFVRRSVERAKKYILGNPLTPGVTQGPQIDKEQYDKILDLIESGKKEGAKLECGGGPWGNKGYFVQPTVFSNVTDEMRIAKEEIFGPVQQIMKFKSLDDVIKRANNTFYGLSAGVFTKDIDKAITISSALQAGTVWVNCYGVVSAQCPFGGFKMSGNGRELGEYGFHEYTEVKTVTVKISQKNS
# * = called active by the depositor; u = inconclusive; x = no result given; ! = not active in a repeat; [ ] = remark or other dose. Unless noted, calls come from the whole dose curve; as a rule, active = well fitted inhibition curve with a large enough effect (not every such curve was filed as active); inconclusive = small, poorly fitted or top-dose-only effect, or another doubt; inactive = no such curve, though single readings can be large or run the other way. Unless noted, % is set by controls: 0 for no effect and ±100 for the full control effect.
SMILES,HPGD block,IMPase inh,ALDH1A1 inh
C/C(=N\Nc1cccc(Cl)c1)c1ccncc1,x,x,-16.3%
Cc1cc(/C=C2/C(=O)NN(c3ccccc3)C2=O)c(C)n1-c1ccc(O)cc1,-27.5%,x,u
Cc1ccc(S(=O)(=O)Cn2nnnc2CN2CCN(C(=O)c3ccco3)CC2)cc1,-9.6%,1.9,u
COCCCCC(=NOCCN)c1ccc(C(F)(F)F)cc1,3.1%,-1.7,5.2%
O=C(COC(=O)c1nc(-c2ccccc2)n(-c2cccc(C(F)(F)F)c2)n1)NCc1cccs1,-4.1%,5.8,-2.8%
CCN(CC(=O)Nc1c(F)cccc1F)C(=O)CCc1ccc(OC)cc1,x,x,14.1µM*
O=C(CCc1ccccc1)NCCSCc1c(F)cccc1Cl,5.01µM*,-5.8,-5.3%
ON1C2CCCCC2N(O)C1c1c(F)c(F)c(F)c(F)c1F (stereo unspecified),-4.6%,-4.3,-4.5%
c1ccc(-n2nnnc2SCc2cccc(CSc3nnnn3-c3ccccc3)n2)cc1,-7.2%,x,1.58µM*
O=C(CN1CCNCC1)NCCSc1ccc(Cl)cc1,x,x,-33.3%
CC1CCN(c2c(NCC3CCC(C(=O)Nc4ccccn4)CC3)c(=O)c2=O)CC1 (stereo unspecified),22.4µM*,x,6.5%
Cc1noc(C)c1COC(=O)C1CCN(C(=O)c2ccc(Cl)cc2)CC1,x,x,-8.7%
COc1ccccc1NC(=O)c1ccc([N+](=O)[O-])cc1[N+](=O)[O-],x,x,-2.1%
COc1ccc(NC2=C(NCCO)C(=O)c3ccccc3C2=O)cc1,-18.1%,x,11.2µM*
CC(C)c1[nH]nc2c1C(c1ccc(OC(=O)c3ccco3)cc1)C(C#N)=C(N)O2 (stereo unspecified),-19.0%,-6.6,25.1µM*
Clc1ccc(OCc2nnc(SCc3nnc(-c4ccccc4)o3)o2)c(Cl)c1,7.94µM*,-2.7,u
Cc1ccc(S(=O)(=O)N2CCCCC2)cc1C(=O)Nc1ncn[nH]1,-5.9%,-4.0,-1.2%
Cc1ccc(-n2c3c(c(=O)[nH]c2=S)C(C(F)(F)F)(C(F)(F)F)NC(=O)N3)cc1,-14.3%,-4.4,5.0%
Cc1n[nH]c(=S)n(/N=C/c2ccccn2)c1=O,x,2.6,-7.7%
COC(=O)c1ccc(OCC(=O)Nc2nn(-c3ccccc3)nc2C(N)=O)cc1,u,-6.7,u
O=C1/C(=C\c2cccs2)SC(=S)N1C1CCS(=O)(=O)C1 (stereo unspecified),x,x,7.6%
CCOc1ccc(OCC)c(NC(=O)CN2CCN(c3cc(C)ccc3C)CC2)c1,-20.7%,5.7,3.55µM*
COc1cc(/C=N/N2C(=O)C3C4C=CC(CC4)C3C2=O)ccc1O (stereo unspecified),x,x,14.1µM*
O=c1[nH]ncc(N2CCCCCC2)c1Cl,x,x,10µM*
Cc1nn(Cc2ccccc2Cl)c(C)c1NC(=O)CCCn1nc(C)c([N+](=O)[O-])c1C,-8.8%,7.4,15.8µM*
SMILES,HPGD block,IMPase inh,ALDH1A1 inh
Oc1ccc(C(=S)N2CCCCCC2)cc1,u,-1.8,u
CCC(=O)Nc1cccc(NC(=S)NC(=O)c2cccc(C)c2)c1,-8.5%,x,25.1µM*
CN(C)S(=O)(=O)c1cccc(-c2nnc(SCc3cc(Cl)cc4c3OCOC4)n2N)c1,7.08µM*,1.8,25.1µM*
COc1ccccc1N(C(=O)c1cncc(Br)c1)c1nc(-c2ccc(C)cc2)cs1,-18.7%,x,7.8%
CN1CCc2c(sc(/N=C/c3ccco3)c2C(N)=O)C1,x,-2.6,u
COc1cc(C(=O)N2CCN(Cc3ccccc3C(F)(F)F)CC2)cc(OC)c1OC,-8.8%,-1.2,u
S=c1[nH]nc(-c2ccccn2)n1/N=C/c1ccc(Br)s1,7.94µM*,15.9,u
N#Cc1cnn2c(-c3ccc(Cl)cc3Cl)ccnc12,x,x,-13.3%
CCCCOCCCNC(=O)C1CCCCC1,-10.9%,2.8,14.8%
CC12CC3CC(C)(C1)CC(C(=O)NC(=S)N1CCOCC1)(C3)C2,3.8%,-0.5,-6.9%
CCOCCCN1C(=O)CN(C2CCC(C)CC2)C(=O)C1c1ccc(C)cc1 (stereo unspecified),x,x,0.7%
Cc1c(NC(=O)C(C)OC(=O)C23CC4CC(CC(Br)(C4)C2)C3)c(=O)n(-c2ccccc2)n1C (stereo unspecified),x,x,-3.7%
CC1CCCCN1C(=O)CSc1nnc(-c2ccc(Cl)s2)o1 (stereo unspecified),u,-13.5,u
S=C1N(c2ccccc2)CN(C2CCCCC2)CN1c1ccccc1,x,x,4.5%
CCOC(=O)CSc1cc(C)nc2ccc(OC)cc12,x,x,4.2%
Cc1ccc(C(C)(C)C)cc1,-7.7%,x,11.6%
O=C(NCc1cccnc1)C1CC(=O)N(CCc2ccccc2)C1 (stereo unspecified),-8.0%,9.7,-4.0%
CCCCC1=CC2=CC(=O)C(C)(OC(=O)CC)C(=O)C2=CN1CCCN(CC)CC (stereo unspecified),0.8%,x,3.0%[13.5 µM]
O=c1c2ccccc2c(C=NC2CCS(=O)(=O)C2)c(O)n1-c1ccccc1 (stereo unspecified),-11.4%,11.4,17.8µM*
CCn1c(CNC(=O)Cc2ccc(OC)cc2)nnc1SCC(=O)c1ccccc1,x,x,2.82µM*
COc1ccc(C(=O)/C=C/N(C)C)cc1,25.1µM*,-0.9,7.94µM*
CC(=O)NC(Cc1ccccc1)C(=O)NC1CCN(C(=O)NC2CCCCC2)CC1 (stereo unspecified),-5.3%,3.2,7.8%
CC(=O)Nc1ccc(S(=O)(=O)Nc2nnc(CC(C)(C)C)s2)cc1,x,x,2.8%
Cc1ccc(C(=O)Oc2oc(-c3ccco3)nc2C=Nc2ccccc2)cc1,7.08µM*,2.5,u
CCOC(=O)c1c(NC(=O)CC2SC(N)=NC2=O)sc(C)c1C (stereo unspecified),x,x,0.5%
SMILES,HPGD block,IMPase inh,ALDH1A1 inh
O=C1SC(SCc2ccccc2)=N/C1=C\c1ccco1,-6.2%,u,-7.9%
S=c1[nH]nc(Nc2ccccc2Cl)s1,x,x,1.41µM*
O=C(O)c1ccc(C[n+]2c(-c3ccccc3)csc2Nc2ccccc2)cc1,15.8µM*,-3.0,-13.6%
Nc1nnc(N2CCCCC2)s1,-0.8%,5.1,25.1µM*
S=C(c1ccc(N2CCCC2)cc1)N1CCCCC1,14.1µM*,9.9,20µM*
COc1ccccc1Oc1ccc(N/C=C/C(=O)C(C)(C)C)cc1,x,x,-14.8%
COCc1cc(C)nc(OC)c1C(N)=O,x,x,0.6%
O=C(COc1ccc(Br)cc1Br)NC(=S)N1CCCc2ccccc21,-16.9%,0.8,11.2µM*
CCOC(=O)C1=C(C)NC(=O)NC1c1ccc(OC(=O)c2ccco2)c(OC)c1 (stereo unspecified),-6.9%,-0.2,0.8%
COC(=O)c1c(C)[nH]c(C(=O)CSc2nnnn2-c2ccccc2)c1C,-10.6%,4.3,3.4%
C=CCN(CC=C)S(=O)(=O)c1ccc(NC(=S)NC(=O)c2ccc(-c3ccccc3)cc2)cc1,u,11.7,3.16µM*
CCOc1ccccc1NC1=C(Cl)C(=O)N(c2ccc(OC)cc2)C1=O,-17.9%,x,7.8%
CCn1c(SCC(=O)Nc2ccccc2)nnc1-c1ccc(S(=O)(=O)N2CCOCC2)cc1,-12.8%,2.9,u
CCCSc1nc(O)c(C(c2ccc(OC)c(O)c2)c2c(O)nc(SCCC)n(C)c2=O)c(=O)n1C,-25.0%,x,u
O=Cc1c(N2CCOCC2)nc2ccccn2c1=O,x,x,-2.2%
CCCCCCc1c(C[C@H](N)C(=O)O)o[nH]c1=O,-2.8%,-12.7,3.6%
